aSyn 5UTR inh: MLPCN primary screen, SNCA 5' untranslated region. AID 1813. inhibition, % (tested at 7.5 µM). alpha-synuclein 5'UTR reporter, inhibitor activity. actives 0.82% (n = 300,000); in the data active = inhibition above about 60%;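 note: H4 neuroglioblastoma cells stably carrying SNCA 5'UTR luciferase fusion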
APP 5UTR inh: APP translation inhibition; SH-SY5Y APP 5'UTR-luciferase reporter, luminescence; inhibition, % at 2 µM; actives 0.82% (n = 190,000); AID 1285;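 active = inhibition above a set limit, derived from the sample mean plus 3 SD, cut at about 45% in these data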
KLF5 inhibitor: inhibitors of KLF5 expression; DLD-1 KLF5 promoter-luciferase reporter, luminescence; inhibition, % at 5 µM; actives 0.23% (n = 290,000); AID 1700;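 active = inhibition above a per-plate limit of that plate's mean compound inhibition plus 3 SD, cut at about 60% in these data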;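 note: higher means less KLF5 promoter-driven luciferase light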
IEC-6 cytotox: IEC-6 cytotoxicity, counter-screen for KLF5 inhibitors; luminescence viability; inhibition, % at 5 µM; actives 0.78% (n = 290,000); in the data active = inhibition above about 22%
BaF3 tox: parental Ba/F3 viability inhibition as JAK2V617F counter-screen | CellTiter-Glo ATP luminescence | inhibition, % at 5.6 µM | actives 1.1% (n = 220,000) | AID 1486;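 active = inhibition above a per-campaign cutoff, the mean inhibition of all tested compounds plus 3 SD, cut at about 27% in these data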
Ba/F3 V617F tox: reduce viability of Ba/F3 cells dependent on JAK2V617F. Ba/F3 EpoR-JAK2V617F viability, ATP luminescence. inhibition, % at 5.6 µM. actives 1.1% (n = 220,000). AID 1446;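 active = inhibition above the campaign mean plus 3 SD over all tested compounds, cut at about 24% in these data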;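 note: cytokine-independent growth of Ba/F3 cells driven by EpoR plus mutant JAK2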
Of the large screens only hits and unclear results are named; the others gave an inactive call. The list is not random: actives were taken first. Their share in the collection is about 2.2%.

Cc1cc(N)n2ncc(-c3ccc(F)cc3)c2n1	none
CCN(CC)CCCNC(=O)CN1N=C(c2ccc(OC)cc2)CCC1=O	none (no result: APP 5UTR inh, BaF3 tox, Ba/F3 V617F tox)
CC(=O)N/C(=N\c1nc(C)cc(C)n1)Nc1ccccc1Cl	none (no result: APP 5UTR inh, BaF3 tox, Ba/F3 V617F tox)
CC(C)CNC(=O)c1cccc2c1-c1ccccc1C2=O	none (no result: APP 5UTR inh, BaF3 tox, Ba/F3 V617F tox)
CC1(C)Cc2c(sc(NC(=O)COc3cccc4ccccc34)c2C#N)C(C)(C)N1	aSyn 5UTR inh 72 (no result: APP 5UTR inh)
COC(=O)CCn1[nH]c(=O)c2ccccc2c1=O	none
O=C(/C=C/c1cccc([N+](=O)[O-])c1)c1ccc([N+](=O)[O-])o1	aSyn 5UTR inh 71 (no result: APP 5UTR inh, KLF5 inhibitor, IEC-6 cytotox, BaF3 tox, Ba/F3 V617F tox)
CCCOc1ccc(OCCSc2nnc(N)s2)cc1	BaF3 tox 40, Ba/F3 V617F tox 24
O=c1/c(=C\c2cccn2-c2ccccc2)sc2nc3ccccc3n12	none (no result: aSyn 5UTR inh)
Cc1cnc(NC(=O)COc2ccccc2Cl)s1	aSyn 5UTR inh 82.0
COc1cccc(/C=N/NC(=O)c2ccc(-c3ccccc3)cc2)c1O	aSyn 5UTR inh 76
COc1ccc(CCC(=O)Nc2nc(C)c(C(=O)N(C)C)s2)cc1	none (no result: APP 5UTR inh, BaF3 tox, Ba/F3 V617F tox)
COc1cccc(-n2cc(CN(C)Cc3nc(Cc4cccc(F)c4)no3)cn2)c1	none
COc1ccccc1CC(=O)N(Cc1ccccc1)c1ccc(C)cc1	none (no result: APP 5UTR inh, BaF3 tox, Ba/F3 V617F tox)
COCCNC(=O)Cn1nc(-c2ccccc2F)ccc1=O	none (no result: APP 5UTR inh, BaF3 tox, Ba/F3 V617F tox)
O=C(N/N=C/c1cccs1)c1n[nH]c2c1CCCC2	aSyn 5UTR inh 81.8 (no result: APP 5UTR inh)
Cc1noc(C)c1S(=O)(=O)N1CCC(C(=O)NCCCN2CC(C)CC(C)C2)CC1 (configuration not stated)	none
CCCCn1c(N)c(N(CC)C(=O)c2cccc(S(=O)(=O)N3CCN(C)CC3)c2)c(=O)[nH]c1=O	none (no result: APP 5UTR inh, KLF5 inhibitor, IEC-6 cytotox, BaF3 tox, Ba/F3 V617F tox)
O=C(c1ccc(CS(=O)(=O)Cc2ccccc2)cc1)N1CCCCC1	none (no result: APP 5UTR inh, BaF3 tox, Ba/F3 V617F tox)
CCc1ccc(OCc2cccc(C(=O)N/N=C\c3cnn(C)c3C)c2)cc1	none (no result: APP 5UTR inh, BaF3 tox, Ba/F3 V617F tox)
CCN=C1S/C(=C\c2cn(CC(=O)NCc3ccco3)c3ccccc23)C(=O)N1CC	aSyn 5UTR inh 65.5 (no result: APP 5UTR inh, BaF3 tox, Ba/F3 V617F tox)
Cc1nc(Nc2ccncc2)c2oc3ccccc3c2n1	none
COc1ccc(-c2coc3cc4oc(=O)cc(-c5ccccc5)c4cc23)cc1F	aSyn 5UTR inh 112.9, APP 5UTR inh 89.7
CCOC(=O)Cn1nc(C)c([N+](=O)[O-])c1C	none
COc1cc(/C=N/NC(N)=S)ccc1OCc1ccc(C)cc1	BaF3 tox 48.5, Ba/F3 V617F tox 60.2
CCCCOc1ccc(-c2cnc3ccccc3n2)cc1	aSyn 5UTR inh 101.3 (no result: APP 5UTR inh)
O=C(NCCCCNC(=O)c1c(F)c(F)c(F)c(F)c1F)c1c(F)c(F)c(F)c(F)c1F	none
CN(C)CC(CCC(CN(C)C)C(=O)c1ccccc1)C(=O)c1ccccc1 (configuration not stated)	KLF5 inhibitor 90.8, IEC-6 cytotox 99.9, BaF3 tox 104.3, Ba/F3 V617F tox 99.0 (no result: APP 5UTR inh)
CC(C)Oc1ccc(N2CC(C(=O)Nc3ccccc3C(=O)NC3CC3)CC2=O)cc1 (configuration not stated)	none (no result: APP 5UTR inh, KLF5 inhibitor, IEC-6 cytotox, BaF3 tox, Ba/F3 V617F tox)
ClC1=C(Cl)C(Cl)=C(Cl)C1=C/C=C/c1ccccc1	aSyn 5UTR inh 113.3 (no result: APP 5UTR inh)
CCN(CC)S(=O)(=O)c1cccc2cccnc12	none
COc1ccc(/C=N/NC(=O)c2cc3cc(OC)c(OC)cc3[nH]2)cc1	none (no result: APP 5UTR inh, BaF3 tox, Ba/F3 V617F tox)
CCCCCCCC[n+]1cccc(C(=O)N(CC)CC)c1	none
COc1ccc(CCCC(=O)N/N=C/c2cccc(OC)c2O)cc1C	aSyn 5UTR inh 74
CCNc1oc(-c2ccc(OC)cc2)nc1S(=O)(=O)c1ccc(Br)cc1	APP 5UTR inh 49
COn1c(C)c(C(C)=O)c2c3nonc3ccc21	BaF3 tox 96.4
CC(C)(CC(=O)O)CC(=O)N1CCN(c2cc(C(F)(F)F)nc3ccccc23)CC1	none (no result: APP 5UTR inh, BaF3 tox, Ba/F3 V617F tox)
C[N+](C)(C)CCCCCC[N+](C)(C)C	none (no result: APP 5UTR inh, KLF5 inhibitor, IEC-6 cytotox, BaF3 tox, Ba/F3 V617F tox)
CCn1nc(C)cc1C(=O)N1CCCC(C(=O)c2ccc(OC)cc2C)C1 (configuration not stated)	none (no result: APP 5UTR inh, BaF3 tox, Ba/F3 V617F tox)
O=C(NC1CCN(C(=S)Nc2ccccc2)CC1)C1CCCCC1	none (no result: APP 5UTR inh, BaF3 tox, Ba/F3 V617F tox)
CC#CC[N+](C)(C)CCCCCCCCCCCC	IEC-6 cytotox 24.2, BaF3 tox 80.9, Ba/F3 V617F tox 100.9
c1sc2[n+](c1C13CC4CC(CC(C4)C1)C3)CCS2	BaF3 tox 61, Ba/F3 V617F tox 63
COc1ccc(Cn2c(SCc3ccc(C)cc3)nc3cc(OC)c(OC)cc3c2=N)cc1Cl	aSyn 5UTR inh 118.6
Cc1c(Cc2ccccc2)c(=O)oc2cc(O)ccc12	none (no result: APP 5UTR inh)
CCC(C)(C)c1ccc(OCCCC[n+]2cccc(C)c2)c(C(C)(C)CC)c1	BaF3 tox 87, Ba/F3 V617F tox 101
Cc1ccccc1OCc1n(CC(=O)OC2CC(C)CCC2C(C)C)c2ccccc2[n+]1C (configuration not stated)	aSyn 5UTR inh 84.8, BaF3 tox 79.8, Ba/F3 V617F tox 100.7
CC(=NCc1cccc(Cl)c1)c1nc(-c2ccco2)oc1O	BaF3 tox 49, Ba/F3 V617F tox 53
O=C(CCc1c[nH]c2ccccc12)NCCc1ccc(Cl)cc1	none (no result: APP 5UTR inh, BaF3 tox, Ba/F3 V617F tox)
COc1ccc(NS(=O)(=O)c2cccc(C(=O)NNC(=O)COc3ccccc3)c2)cc1	none (no result: APP 5UTR inh, KLF5 inhibitor, IEC-6 cytotox, BaF3 tox, Ba/F3 V617F tox)
CCOC(=O)Cn1c(=O)c(-c2cc(Br)ccc2N)nc2ccccc21	BaF3 tox 88, Ba/F3 V617F tox 47 (no result: APP 5UTR inh)
O=C(CNC(=O)c1ccccc1Br)N/N=C/c1ccccc1O	none
NNc1nc2sc3c(c2c(=O)n1Cc1ccccc1)CCC3	BaF3 tox 33.7, Ba/F3 V617F tox 47.3 (no result: APP 5UTR inh)
CC(=O)N(C)c1cccc([N+](=O)[O-])c1	APP 5UTR inh 87.2
CCCc1n(CC(O)COC2CCCCC2)c2ccccc2[n+]1C (configuration not stated)	BaF3 tox 54.9, Ba/F3 V617F tox 26.3
Cc1ccc(OCC(=O)Nc2sc3c(c2C#N)CC(C)(C)NC3(C)C)cc1	none
S=C(N/N=C/c1ccc2ncccc2c1)Nc1ccccc1	aSyn 5UTR inh 108
CCC1(c2ccc(F)cc2)NC(=O)N(CC(=O)N2CCN(S(=O)(=O)c3ccc(C)cc3)CC2)C1=O (configuration not stated)	none (no result: APP 5UTR inh, KLF5 inhibitor, IEC-6 cytotox, BaF3 tox, Ba/F3 V617F tox)
Cc1cc(C(=O)Cn2nnc3ccccc3c2=O)c(C)n1-c1ccccc1F	aSyn 5UTR inh inconclusive, BaF3 tox 52, Ba/F3 V617F tox 46

Bioassay records from PubChem BioAssay.
